KDM5B inhibitor – inhibitors of human KDM5B histone demethylase; Potency, µM (titrated, usually from 57.7 µM), usual class: inhibitors; Q9UGL1; KDM5B demethylase, FDH-coupled NADH fluorescence (FDH is formaldehyde dehydrogenase); 2.6% of 220,000 active; active = well fitted inhibition curve with a large enough effect; also: nearly all actives have a fitted effect of over 70% in size
Target sequence (Q9UGL1 whole entry, looked up): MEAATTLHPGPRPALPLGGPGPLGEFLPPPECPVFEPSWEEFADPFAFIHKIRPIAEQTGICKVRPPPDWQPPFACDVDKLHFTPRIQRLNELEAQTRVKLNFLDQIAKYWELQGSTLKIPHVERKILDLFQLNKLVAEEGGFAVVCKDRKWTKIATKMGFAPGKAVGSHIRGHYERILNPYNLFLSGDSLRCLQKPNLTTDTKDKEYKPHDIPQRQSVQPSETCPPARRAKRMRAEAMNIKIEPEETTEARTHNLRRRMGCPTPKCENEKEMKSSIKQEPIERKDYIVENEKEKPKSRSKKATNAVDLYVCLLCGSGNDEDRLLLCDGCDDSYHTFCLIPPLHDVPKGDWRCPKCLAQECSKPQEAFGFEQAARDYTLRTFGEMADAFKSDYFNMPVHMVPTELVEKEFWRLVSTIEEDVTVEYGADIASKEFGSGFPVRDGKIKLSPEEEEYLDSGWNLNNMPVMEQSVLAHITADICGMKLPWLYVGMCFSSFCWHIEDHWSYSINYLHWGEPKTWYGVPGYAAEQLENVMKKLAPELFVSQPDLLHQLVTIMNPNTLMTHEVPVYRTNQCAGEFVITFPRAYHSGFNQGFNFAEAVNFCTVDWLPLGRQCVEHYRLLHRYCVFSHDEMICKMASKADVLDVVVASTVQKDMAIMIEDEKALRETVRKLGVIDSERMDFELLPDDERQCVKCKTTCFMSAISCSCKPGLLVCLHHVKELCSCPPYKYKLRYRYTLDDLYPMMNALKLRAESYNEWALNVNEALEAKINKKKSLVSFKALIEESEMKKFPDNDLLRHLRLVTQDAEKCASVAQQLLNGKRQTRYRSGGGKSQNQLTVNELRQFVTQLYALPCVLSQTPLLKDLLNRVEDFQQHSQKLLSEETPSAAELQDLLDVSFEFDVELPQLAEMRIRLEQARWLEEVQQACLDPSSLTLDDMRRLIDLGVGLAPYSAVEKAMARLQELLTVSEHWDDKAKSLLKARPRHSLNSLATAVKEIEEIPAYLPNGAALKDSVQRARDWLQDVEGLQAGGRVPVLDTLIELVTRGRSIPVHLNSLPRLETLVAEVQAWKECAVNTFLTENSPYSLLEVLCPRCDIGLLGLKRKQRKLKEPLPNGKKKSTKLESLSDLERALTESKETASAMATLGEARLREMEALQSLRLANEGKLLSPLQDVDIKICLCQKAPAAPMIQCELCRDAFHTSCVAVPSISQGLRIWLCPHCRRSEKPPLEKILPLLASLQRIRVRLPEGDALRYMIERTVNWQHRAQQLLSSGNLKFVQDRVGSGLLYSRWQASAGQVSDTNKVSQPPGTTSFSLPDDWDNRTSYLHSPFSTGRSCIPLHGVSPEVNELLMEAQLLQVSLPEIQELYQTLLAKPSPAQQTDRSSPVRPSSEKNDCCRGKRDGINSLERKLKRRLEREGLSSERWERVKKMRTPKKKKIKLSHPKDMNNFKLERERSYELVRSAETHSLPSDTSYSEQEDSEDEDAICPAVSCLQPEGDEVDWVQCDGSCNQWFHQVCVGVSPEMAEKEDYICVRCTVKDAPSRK
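Here, H3K4me3 peptide (12.5 µM in substrate mix) is demethylated by KDM5BΔAP, 200 nM final, after 10 min compound exposure. Formaldehyde product is coupled through FDH (0.25 U/mL in mix) to NADH fluorescence; 30-min ΔRFU feeds dose-response curves.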
Large screens that a line does not name were inactive. The full list was thinned out, with hits kept by preference.

O=C(NCCc1c[nH]c2ccccc12)c1ccc(Cl)c(Cl)c1	none
O=C([C@@H]1C[C@H](F)CN1C(=O)NCc1cccc(F)c1)N1CCCCC1	none
COC(=O)c1ccc(OC(=O)c2cccs2)c(OC)c1	none
O=C(CN1CC2CC(C1)[C@H]1CCCC(=O)N1C2)NCCCN1CCCC1=O (stereo not given in full)	none
O=C(Nc1ccc(F)cc1F)C1(CCO)CCN(c2ncccn2)C1 (stereo not given)	KDM5B inhibitor 25.1µM
COc1ccc(Cc2nc3nccc(-c4cc(OC)c(OC)c(OC)c4)n3n2)cc1	KDM5B inhibitor 14µM
CN1CCC(Nc2nccc(C3(c4ccccc4Cl)CCNCC3)n2)CC1	none
CSCC(=O)N[C@H]1CCN2C(=O)c3cc(-c4cccc(C)c4C)ccc3NC(=O)[C@H]12	none
COc1ccc(C(=O)COC(=O)c2ccc(F)cc2F)c(OC)c1	none
COCCNC(=O)c1nc(-c2ccccc2)c2ccccn12	none
O=C(CC12CC3CC(CC(C3)C1)C2)NCc1ccc(Cl)cc1Cl	none
O=C(Cn1ccn2nc(-c3ccccc3)c(CO)c2c1=O)Nc1cccc(F)c1	KDM5B inhibitor 17.8µM
CCOC(=O)C(C)N1C(=O)S/C(=C/c2ccc(Cl)s2)C1=O (stereo not given)	none
COc1cccc(-c2noc(CC3CCN(C(=O)c4ccc(OC)cc4C)CC3)n2)c1	none
CN1CCN(c2nc3ccccc3nc2C(=O)Nc2ccc(OC(F)(F)F)cc2)CC1	none
O=C1NCCCCCCN(C(=O)Nc2ccc3c(c2)OCCO3)[C@H]2CCCC[C@@H]12	none
Cc1ccc(S(=O)(=O)N[C@@H]2CN(C)C[C@H]2CN(C)C)cc1F	none
CC(C)n1nc(OC(C)(C)C(=O)NC2CCOCC2)c2cc(CN3CCOCC3)ccc21	KDM5B inhibitor 32µM
CN(C)C[C@@H]1CN(c2ncccn2)C[C@H]1NS(=O)(=O)Cc1ccc(F)cc1	KDM5B inhibitor 25µM
COc1ccc(OCCNC(=O)c2cnc3ccccc3n2)cc1	none
N#CC1(NC(=O)COc2cccc(C(F)(F)F)c2)CCCC1	none
Clc1ccc(-c2nn3c(CN4CCOCC4)nnc3s2)cc1	none
Cc1cccc(C)c1NC(=O)Cn1ccn2nc3c(c2c1=O)CCCC3	none
COc1cccc(/C=C/C(=O)c2ccc(O)c(CCCl)c2)c1	none
CCNC(=O)O[C@@H]1CO[C@H]2[C@@H]1OC[C@@H]2NS(=O)(=O)c1ccc2ccccc2c1	none
CN1CCOc2c(C(=O)NCCN3CCNC3=O)cc(-c3ccc(O)c(F)c3)cc21	KDM5B inhibitor 35µM
Cc1noc(Cn2cnc3ccc(Br)cc3c2=O)n1	none
O=C(Cn1ccn2nc(-c3ccc(F)cc3)c(CO)c2c1=O)Nc1ccc(Cl)cc1F	KDM5B inhibitor 31.6µM
Cc1ncc(-c2ccc(S(=O)(=O)Nc3ccc(F)cc3C)cc2)o1	none
CN(C)C[C@@H]1CN(C)C[C@H]1NC(=O)c1ccccc1OC(F)(F)F	none
O=C(C1CCC1)N(C1CCCCC1)C1CCCCC1	none
COC[C@@H]1CN(Cc2cnn(C)c2)C[C@H]1C(=O)N(C)C	none
Cc1cc2c(cc1C(=O)N[C@H](c1ccccn1)C1CC(O)C1)OCCO2 (stereo not given in full)	none
Oc1ccc(-c2nc(C3CC3)nc3c2CCN(Cc2cccc4ccccc24)CC3)cc1	none
O=C(O)C(c1c[nH]c2cc(CO)ccc12)N1CCN(CCOc2ccc(Cl)cc2)CC1 (stereo not given)	none
COc1ccccc1CNC(=O)c1nc(-c2ccccc2)oc1C	none
O=C(NC1CCc2ccccc21)c1ccc2ccccc2n1 (stereo not given)	none
CCc1ccc(NC(=O)N2CCN(c3nnc(C)c4c(C)n(-c5ccc(C)cc5)nc34)CC2)cc1	none
COCCCNc1nc2c(c(=O)n(C)c(=O)n2C)n1Cc1cccc(Cl)c1	none
O=C(O)c1cc2c(s1)CN(C1CCCC1)C2	none
CC(C)NC(=O)C[C@@H]1c2nc(NC(=O)c3c(F)cccc3F)sc2C[C@@H]2[C@](C)(CO)[C@H](O)CC[C@]21C	none
O=C(Nc1ccccc1-n1cncn1)C1CC(=O)N(c2ccccc2Br)C1 (stereo not given)	none
O=C(O)C1Cn2cccc2C(=O)N1Cc1cccnc1 (stereo not given)	none
CCn1cc(S(=O)(=O)NCC2Cn3cccc3C(=O)N2CCOC)cn1 (stereo not given)	none
O=C(NCc1cccc(F)c1)N1CCc2nc3cc(-c4ccccc4)[nH]n3c(=O)c2C1	KDM5B inhibitor 13µM
N#Cc1sc2ncccc2c1N	none
CCCN(C)C(=O)c1cn2ccnc(-c3ccc(C)cc3)c2n1	none
O=C(NCc1ccc(F)cc1)N1CC(Oc2ccc(-c3nc(-c4ccccc4)no3)cc2)C1	none
CCc1nc2c(c(-c3ccc(Cl)cc3)n1)CN(C(=O)Nc1ccccc1)CC2	none
O=C(NCc1ccc(-c2csnn2)cc1)C1CC1	none
Cc1cn2nc(C(=O)Nc3ccc(F)cc3)cc2c(N(C)Cc2ccccc2)n1	KDM5B inhibitor 25.1µM
NC(=O)Cc1c[nH]c2ncc(-c3ccc(F)c(Cl)c3)cc12	KDM5B inhibitor 40µM
C=CCNc1ccc(C(F)(F)F)cn1	none
CCNc1ncc(C(=O)N[C@H](c2cnn(C)c2)C2CC(O)C2)cn1 (stereo not given in full)	KDM5B inhibitor 28.2µM
CCCCCCCn1c(SCC(=O)O)nc2c1c(=O)[nH]c(=O)n2C	none
